In the library only some 7.4% were active in any assay of this set; here they are far more common.
SMN2 splice enh: SMN2 splice variant enhancement | HEK293 SMN2-luciferase splicing reporter, luminescence, 30-36 h | Potency, µM (highest dose often 46.1 µM), hits mostly activators | actives 2.8% (n = 210,000) | AID 1458; further: nearly all actives have a fitted effect of over 55% in size
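HEK293 cells carry an SMN2 […]–luciferase reporter in which exon 7 inclusion puts luciferase in frame. Cells were plated 10-12 h before compound addition, then incubated 30-36 h at 37C. ONE-Glo luminescence was read; sodium butyrate at 4.5 mM final served as control.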
Rab9 promoter act: activators of Rab9 promoter | Huh7 Rab9 promoter-luciferase reporter, luminescence, 24 h | Potency, µM (titrated, usually from 9.22 µM), hits mostly activators | actives 2.8% (n = 320,000) | AID 485297; further: nearly all actives have a fitted effect of over 60% in size
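Quantitative HTS format; Huh7 Rab9-luciferase reporter cells (1500/well) receive compound 2 h post-plating, incubate 24 h at 37 °C, then get luciferase reagent for 10 min before luminescence reading.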
FLuc counter: counter-screen for miR-21 project: firefly luciferase inhibitors or activators | purified FLuc, Km substrates, luminescence inhibition | Potency, µM (highest dose often 57.5 µM), hits mostly inhibitors | actives 6.9% (n = 360,000) | AID 588342; further: nearly all actives have a fitted effect of over 55% in size
Target sequence (P08659 whole entry, looked up): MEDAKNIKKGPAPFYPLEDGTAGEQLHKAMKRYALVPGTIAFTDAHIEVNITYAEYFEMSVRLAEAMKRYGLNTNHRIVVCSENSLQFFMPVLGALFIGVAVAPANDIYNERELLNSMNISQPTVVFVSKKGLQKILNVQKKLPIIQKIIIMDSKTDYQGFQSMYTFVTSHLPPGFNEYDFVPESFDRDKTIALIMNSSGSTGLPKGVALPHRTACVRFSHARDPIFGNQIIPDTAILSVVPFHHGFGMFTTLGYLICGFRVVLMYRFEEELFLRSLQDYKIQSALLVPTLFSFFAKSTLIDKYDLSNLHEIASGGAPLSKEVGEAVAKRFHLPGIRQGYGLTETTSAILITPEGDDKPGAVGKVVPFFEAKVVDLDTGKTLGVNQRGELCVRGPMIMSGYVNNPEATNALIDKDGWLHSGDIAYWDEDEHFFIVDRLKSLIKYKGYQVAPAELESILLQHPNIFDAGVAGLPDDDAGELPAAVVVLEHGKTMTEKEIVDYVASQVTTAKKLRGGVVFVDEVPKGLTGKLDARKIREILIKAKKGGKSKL
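Purified P. pyralis luciferase, 10 nM final, with Km-level 10 uM D-luciferin and 10 uM ATP in 50 mM Tris acetate pH 7.5, 10 mM Mg acetate, 0.01% Tween-20, 0.05% BSA; 6-point qHTS titration about 60 µM downward; luminescence read.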
NPC1 promoter act: activates the NPC1 promoter. actives 2.4% (n = 320,000). Potency, µM (titrated, usually from 9.22 µM), most hits filed as activators. Huh7 NPC1 promoter luciferase reporter, 24 h; further: nearly all actives have a fitted effect of over 60% in size
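Stable NPC1-promoter luciferase Huh7 line; cpd (DMSO) 24 h, 37 °C, 5% CO2; Amplite luciferase reagent 10 min RT; luminescence readout. qHTS format.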
ELG1 genotox: genotoxicity induction in ELG1-luciferase HEK293T cells | AID 504466 | HEK293T ELG1-luciferase reporter, luminescence, 16 h | actives 1.3% (n = 330,000) | Potency, µM (doses to about 46 µM), hits mostly activators; further: nearly all actives have a fitted effect of over 60% in size
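HEK293T cells expressing luciferase-tagged ELG1 were exposed to compound or DMSO vehicle for 16 hr at 37 °C and 5% CO2. Luciferase activity was then measured with ONE-Glo after 30 min at room temperature.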
p53 reactivation: restores transcriptional activity of mutant p53 | H1299 p53-A138V BP100-luciferase reporter, luminescence, 24 h | AID 504706 | actives 0.063% (n = 320,000) | Potency, µM (highest dose often 92.2 µM), most hits filed as activators; further: nearly all actives have a fitted effect of over 45% in size
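H1299 (p53-null), stable ts p53-A138V + BP100-Luc; 1000 cells/well, Opti-MEM/10% FBS; cpd 4 pt, 1:5; 24 h, 37 deg C, 5% CO2; detection reagent 10 min RT; luminescence.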
Hits are given with their value; [ ] = dose if it differs, or a comment. The call rests on the fitted dose curve; in most records, active means well fitted curve in the direction sought with a large enough effect; inconclusive means small, poorly fitted or top-dose-only effect, or another doubt; inactive means no such curve, though single readings can be large; an effect the other way counts as inactive or inconclusive.

For Cc1ccccc1NC(=O)Cn1c(=O)n(Cc2ccc3c(c2)OCO3)c(=O)c2ccc(C(=O)NC3CCCCC3)cc21 the results were SMN2 splice enh inactive and FLuc counter inactive.
For Cc1ccc(NC(=O)N2CCN(c3cc(-c4noc(C)n4)ccc3C)CC2)c(F)c1 the results were FLuc counter inactive.
Screening C/C(=N\Nc1cccc(C(=O)O)c1)c1ccc(Cl)s1 returned Rab9 promoter act 2.82µM, FLuc counter 10.7µM, NPC1 promoter act 3.16µM, ELG1 genotox inconclusive and p53 reactivation inactive.
Screening O=C(N/N=C/c1cc(Br)cs1)c1c[nH]c2ccccc12 returned Rab9 promoter act inactive, FLuc counter 17µM, NPC1 promoter act inconclusive, ELG1 genotox inactive and p53 reactivation inactive.
Screening O=C1C(=O)N(C2CCN(C(=O)c3ccc(F)cc3)CC2)CCN1Cc1ccc(F)cc1 returned FLuc counter inactive.
For Cn1c2ccccc2c(=O)c2cc(C#CC3=CCCCC3)ccc21 the results were Rab9 promoter act inconclusive, FLuc counter 6.7µM, NPC1 promoter act inconclusive, ELG1 genotox inconclusive and p53 reactivation inconclusive.
`Cn1cccc1C(=O)N1CCC2(CCCN(c3ncccn3)C2)CC1` gave SMN2 splice enh inactive.
For COc1ccc(C(=O)NCCSC2CCCCC2)cc1 the results were SMN2 splice enh 16µM, Rab9 promoter act inconclusive, FLuc counter 13µM, NPC1 promoter act inconclusive, ELG1 genotox inconclusive and p53 reactivation inactive.
`CC1(C)CC2CC(C)(CN2S(=O)(=O)c2ccccc2[N+](=O)[O-])C1` (centres undefined) gave ELG1 genotox inactive and p53 reactivation inactive.
Screening COc1ccc(-c2nn3c(=O)c(C)nnc3s2)cc1 returned Rab9 promoter act inactive, FLuc counter inconclusive, NPC1 promoter act inactive, ELG1 genotox inactive and p53 reactivation inactive.
For Cc1cc(C)cc(NC(=O)CSc2nnc(-c3cc4occc4n3C)n2-c2ccccc2C)c1 the results were FLuc counter inactive.
`OCc1nc2ccccc2n1CCCOc1ccccc1` gave SMN2 splice enh 11µM, Rab9 promoter act inconclusive, FLuc counter 11µM, NPC1 promoter act inconclusive, ELG1 genotox inconclusive and p53 reactivation inconclusive.
Screening CC(=O)c1ccc(-c2csc(N3CCC(C(N)=O)CC3)n2)cc1 returned Rab9 promoter act inactive, FLuc counter inconclusive, NPC1 promoter act inactive, ELG1 genotox inactive and p53 reactivation inactive.
`N/C(=N\OC(=O)c1ccccc1)c1ccn[nH]1` gave Rab9 promoter act 3.5µM, FLuc counter 6.7µM, NPC1 promoter act 2.2µM, ELG1 genotox 10µM and p53 reactivation inactive.
Screening CCOc1ncccc1C(=O)OCC(=O)c1ccc(C)c(C)c1 returned SMN2 splice enh inconclusive, Rab9 promoter act inconclusive, FLuc counter 11µM, NPC1 promoter act inconclusive, ELG1 genotox inactive and p53 reactivation inactive.
O=C(CSc1ccc(Cl)cc1)N1CCCC1 was read as SMN2 splice enh inconclusive, Rab9 promoter act inconclusive, FLuc counter inconclusive, NPC1 promoter act inactive, ELG1 genotox inconclusive and p53 reactivation inactive.
Screening CCOC(=O)c1cccc(NC(=O)Cn2ncc3c4ccccc4n(Cc4ccccc4)c3c2=O)c1 returned SMN2 splice enh inactive and FLuc counter inactive.
Screening Cc1nc(N)sc1C(=O)N/N=C/c1ccccc1[N+](=O)[O-] returned SMN2 splice enh 14.1µM, Rab9 promoter act 2µM, FLuc counter inactive, NPC1 promoter act 2.82µM, ELG1 genotox inactive and p53 reactivation inactive.
`CCOC(=O)CC(=O)CSc1nc(-c2cccnc2)ccc1C#N` gave SMN2 splice enh inactive, Rab9 promoter act inactive, FLuc counter inconclusive, NPC1 promoter act inactive, ELG1 genotox inconclusive and p53 reactivation inactive.
Screening COC(=O)c1cn[nH]c1NC(=S)Nc1ccc(C)cc1Cl returned SMN2 splice enh inactive, Rab9 promoter act 0.562µM, FLuc counter 0.379µM, NPC1 promoter act 0.398µM and ELG1 genotox 0.581µM.
`O=C(/C=C/c1ccc(O)c(O)c1)c1ccccc1O` gave Rab9 promoter act inactive, FLuc counter 8.5µM, NPC1 promoter act inactive, ELG1 genotox inconclusive and p53 reactivation inconclusive.
Screening Cc1ccccc1CN1C2=NCCN2C(=O)C2=C1CCN(Cc1ccccc1)C2 returned SMN2 splice enh inactive[9.22 µM].
COc1cc(NC(=S)N2CCCC(CO)C2)cc(OC)c1 (centres undefined) was read as SMN2 splice enh inactive, Rab9 promoter act inactive, FLuc counter inconclusive, NPC1 promoter act inactive, ELG1 genotox inactive and p53 reactivation inactive.
CCCCC1=CC2=C(OC(C)=O)C(=O)C(C)(OC(=O)c3ccco3)C(=O)C2=CO1 (centres undefined) was read as SMN2 splice enh inactive.
`COc1ccc(-n2nc(C(=O)NCCCN3CCOCC3)c3ccccc3c2=O)c(OC)c1` gave Rab9 promoter act inactive, FLuc counter inactive, NPC1 promoter act inactive, ELG1 genotox inactive and p53 reactivation inactive.
Screening COc1ccc(OC)c(-n2nnc(-c3nc(-c4ccc5c(c4)OCO5)no3)c2C)c1 returned FLuc counter inactive.
For CN=C(NC#N)NCCSCc1csc(N=C(N)N)n1 the results were SMN2 splice enh inactive.
For CC(=O)c1sc(NC(=O)c2ccccc2F)nc1-c1ccccc1 the results were SMN2 splice enh 11µM, Rab9 promoter act 1.8µM, FLuc counter 12µM, NPC1 promoter act 2.2µM, ELG1 genotox inactive and p53 reactivation inactive.
For Cc1ccc(OCC(=O)Nc2cccc(O)c2)cc1C the results were SMN2 splice enh inactive, Rab9 promoter act inconclusive, FLuc counter 5.36µM, NPC1 promoter act inconclusive, ELG1 genotox inconclusive and p53 reactivation inconclusive.
COc1ccccc1NC(=O)CSc1nnc(-c2ccccc2)o1 was read as SMN2 splice enh 14µM, Rab9 promoter act inconclusive, FLuc counter inactive, NPC1 promoter act inconclusive, ELG1 genotox 18µM and p53 reactivation inconclusive.
For Nc1ccccc1C(=O)Nc1cccc2ccccc12 the results were Rab9 promoter act 2.8µM, FLuc counter 19µM, NPC1 promoter act 3.2µM, ELG1 genotox inconclusive and p53 reactivation inactive.
Cc1ccc(O)c(-c2cc(-c3cccc(Br)c3)n[nH]2)c1 was read as Rab9 promoter act 4.5µM, FLuc counter 12µM, NPC1 promoter act inconclusive, ELG1 genotox 23µM and p53 reactivation inactive.
Cc1nn(C)c2c1c(C(F)(F)F)cc(=O)n2CC(=O)N1CCCCC1 was read as FLuc counter inactive.
Screening O=C(O)c1cc(-c2ccc(/C=C3\NC(=O)N(c4ccc(Cl)cc4)C3=O)o2)ccc1Cl returned SMN2 splice enh inactive, Rab9 promoter act inactive, FLuc counter 19µM, NPC1 promoter act inactive, ELG1 genotox inactive and p53 reactivation inactive.

Source: PubChem BioAssay (National Center for Advancing Translational Sciences (NCATS))
